High-throughput results: PubChem BioAssay, National Center for Advancing Translational Sciences (NCATS)
Rows were chosen to be rich in hits. Some 1.7% of all compounds tested hit in one or more screens of this group.
HEK293 tox: qHTS of GLP-1 Receptor Inverse Agonists: Cytotox Screen; HEK293 cAMP-luciferase reporter cells, luminescence, 24 h; Potency, µM (series often up to 38.3 µM), inactives show at the highest dose activity change, negative = inhibition, most hits filed as inhibitors; 410,000 compounds, 0.13% hits; AID 624418, 2012;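 also: loss of luciferase light is scored as toxicity; % is scaled to controls: 0 for no effect and ±100 for the full control effect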
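To flag toxic compounds, the library was rerun on cells for 24 hr at 37 deg C and 5% CO2. Viability-linked luminescence was captured 12 min after adding luciferase detection reagent.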
PTHR1 ag: qHTS for PTHR1 Agonists: Primary Screen; Parathyroid hormone/parathyroid hormone-related peptide receptor (Homo sapiens), Q03431; HEK293 GP2 PTHR1 cells, GloSensor cAMP luminescence, 1 h; Potency, µM (titrated, usually from 115 µM), for inactives: at the top dose activation, most hits filed as activators; 410,000 compounds, 0.075% hits; also: nearly all actives have a fitted effect of over 55% in size
Target sequence (Q03431 whole entry, looked up): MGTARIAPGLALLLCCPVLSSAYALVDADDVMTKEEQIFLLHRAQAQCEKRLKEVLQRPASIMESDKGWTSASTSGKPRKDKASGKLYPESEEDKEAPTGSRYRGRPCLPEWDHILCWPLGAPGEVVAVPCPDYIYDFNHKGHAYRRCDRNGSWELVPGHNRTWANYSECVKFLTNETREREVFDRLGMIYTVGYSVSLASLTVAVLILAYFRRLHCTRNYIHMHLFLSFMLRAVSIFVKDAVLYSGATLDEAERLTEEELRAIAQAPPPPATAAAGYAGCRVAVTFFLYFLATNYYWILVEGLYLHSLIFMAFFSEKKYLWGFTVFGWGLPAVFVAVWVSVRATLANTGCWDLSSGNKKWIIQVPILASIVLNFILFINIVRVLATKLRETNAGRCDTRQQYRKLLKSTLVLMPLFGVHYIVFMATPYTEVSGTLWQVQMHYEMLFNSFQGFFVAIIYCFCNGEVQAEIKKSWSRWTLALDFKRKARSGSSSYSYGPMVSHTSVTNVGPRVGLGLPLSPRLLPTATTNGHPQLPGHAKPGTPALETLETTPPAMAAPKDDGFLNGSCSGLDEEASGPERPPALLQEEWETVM
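HEK-293-derived GP2 cells expressing PTHR1 and a GloSensor cAMP reporter, 3,000/well, plated overnight, given luciferin plus IBMX (each 0.5 mM as added) for 1 h at 37 °C, then compound for 1 h at 37 °C. Luminescence was read after 15 min at room temperature.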
GLP-1R agonist: qHTS of GLP-1 Receptor Agonists; 380,000 compounds, 0.007% hits; HEK293 GLP-1R CRE-luciferase, luminescence, 4-6 h; cells express a hypersensitive GLP-1R form; Potency, µM (doses to about 45.6 µM), for inactives: top-dose activation, usual class: activators; Glucagon-like peptide 1 receptor (Homo sapiens), P43220; also: % of control where 0% means no effect
GLP-1R inv ag: qHTS of GLP-1 Receptor Inverse Agonists (Inhibition Mode). 410,000 compounds, 1.6% hits. Potency, µM (doses to about 38.3 µM), for the others: at the highest dose activity change, negative = inhibition, hits mostly inhibitors. HEK293 GLP-1R CRE-luciferase, luminescence, 24 h; GLP-1R form is constitutively active; also: % is scaled to controls: 0 for no effect and ±100 for the full control effect; nearly all actives have a fitted effect of over 55% in size
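Using stably transfected HEK293 (constitutively active GLP-1R, cAMP-luciferase reporter), compounds were incubated 24 hr and luciferase measured by luminescence.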
RGS4 inhibitor: Inhibitors of Regulator of G Protein Signaling (RGS) 4: qHTS; Transcreener GDP fluorescence polarization, RGS4-accelerated GTP hydrolysis; 390,000 compounds, 0.039% hits; Potency, µM (highest dose often 114 µM), for the others: top-dose activity change, negative = inhibition, actives largely listed as inhibitors; also: % is scaled to controls: 0 for no effect and ±100 for the full control effect; nearly all actives have a fitted effect of over 75% in size
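MLSMR compounds (23 nl, pin-transferred) preincubated 10 min at room temperature with a 500nM (2x) first reagent, then RGS4 at 900nM (2x) plus Transcreener GDP mix added; fluorescence polarization (620/688 nm) read before and after 90 min at 30 °C.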
Active calls of the source: *; i = inactive; ? = inconclusive; / = no result given; [ ] = dose if it differs, or a comment. Calls follow the shape of the dose curve; as a rule, active = well fitted curve in the direction sought with a large enough effect; inconclusive = small, poorly fitted or top-dose-only effect, or another doubt; inactive = no such curve, though single readings can be large; an effect the other way counts as inactive or inconclusive. Potency is read from the fitted curve at half-maximal effect.

SMILES | HEK293 tox | PTHR1 ag | GLP-1R agonist | GLP-1R inv ag | RGS4 inhibitor
Cc1ccc(C)c(NC(=O)CN(CCc2ccccc2)S(=O)(=O)c2ccccc2)c1 | -9% | -86% | / | -12% | 25%
Cc1ccc(C(C(=O)NC2CCCC2)N(C(=O)Cc2cccs2)c2ccc(C)c(C)c2)o1 (stereo not given) | -28% | i | 3% | 10µM* | -5%
CC(C)c1ccc(NC(=O)N2CCN(S(=O)(=O)c3ccccc3)CC2)cc1 | -6% | -26% | 4% | 5.6µM* | 8%
Cc1ccc(-n2nnnc2SCC(=O)NC2CCCc3ccccc32)c(C)c1 (stereo not given) | -8% | -45% | 9% | 10µM* | -12%
O=C(NC(NC(=S)Nc1ccccc1Cl)C(Cl)(Cl)Cl)c1cccc(Cl)c1 (stereo not given) | -4% | -28% | -40% | 2.8µM* | -24%
CCOc1ccc(S(=O)(=O)N2CCCCC2)c2ccccc12 | 1% | -9%[57.5 µM] | 0% | 10µM* | -16%[11.4 µM]
Cc1cc(C(=O)NCCN2CCN(c3cccc(Cl)c3)CC2)n(-c2ccccc2)n1 | -25% | -16% | -5% | 6.3µM* | -20%
Cc1cc(N2CCCC2)nc(-c2ccccc2O)n1 | -1% | -12%[57.5 µM] | -2% | 2% | 10%
COC(=O)c1sc(S(=O)(=O)N2CCN(c3ccccc3F)CC2)c(C(=O)OC)c1C | ? | -23% | 21% | 11µM* | -1%
O=C(Cn1ncc2c3ccccc3n(Cc3cccc(Cl)c3)c2c1=O)NCCCN1CCCCC1 | -5% | -24% | / | -22% | -22%
CCOc1ccccc1NC(=O)C(Cc1ccccc1)NS(=O)(=O)c1ccc2c(c1)oc(=O)n2C (stereo not given) | 0% | i | / | 10% | 3%
O=C(CN(Cc1ccc(Br)cc1)S(=O)(=O)c1ccccc1)NCc1ccccn1 | 14% | -30% | -13% | -22% | -1%
O=C(O)CCn1cc(/C=C\C(=O)c2ccc(Cl)cc2)c(-c2cccc(Br)c2)n1 | 4% | -28% | -1% | 13µM* | ?
Cc1ccc(S(=O)(=O)NCC(c2ccco2)N2CCc3ccccc32)cc1 (stereo not given) | 2% | -28% | 13% | ? | 3%
Cc1ccc(C(=O)NCC2(c3ccccc3)CCCC2)cc1 | 77% | i | 18% | 2.5µM* | 26%
O=C1C2C=CC=CC2=NC(=S)N1CCN1CCC(=C(c2ccc(F)cc2)c2ccc(F)cc2)CC1 (stereo not given) | / | / | / | / | 16%[56.9 µM]
CC1CCCC(C)N1C(=O)CSc1nnc(-c2c[nH]c3ccccc23)o1 (stereo not given) | 4% | 3%[57.5 µM] | 0% | -11% | -10%
Cc1ccccc1Oc1cc(-n2ncc(Cl)c(Cl)c2=O)ncn1 | 3.2µM* | -28% | -22% | ? | ?
O=C1[C@H]2[C@@H](c3ccc(F)cc3)N3C(=O)N(c4cccc(Br)c4)C(=O)[C@@]3(Cc3ccccc3)[C@H]2C(=O)N1C1CCCCC1 | 7% | -16% | 0% | 2.8µM* | -10%
O=C(Cc1ccc(Cl)cc1)c1c[nH]c(C(=O)NCc2cccnc2)c1 | ? | i | -7% | 2.8µM* | -13%
O=C(NCC(c1cccs1)N1CCOCC1)c1cn(-c2ccccc2)nc1-c1ccc(Cl)cc1 (stereo not given) | 9% | i | -9% | -16% | 18%
O=C(Oc1ccccc1)c1cccc2cccc(C(=O)Oc3ccccc3)c12 | 25% | -28% | 11% | 10µM* | 35%
COc1cc(NC(=O)CCc2c(C)nc3c4c(C)cc(C)nc4nn3c2C)cc(OC)c1 | 15% | i | / | 12% | -40%
O=C(NC1CCCCC1)C(c1ccccc1F)n1c(=O)c(-c2cc3ccccc3[nH]2)nc2ccccc21 (stereo not given) | i | -15% | / | ? | /
CCC1CCCCN1C(=O)Cn1c(=O)cc(C(F)(F)F)c2c(C)nn(C)c21 (stereo not given) | 0% | -7% | / | 10µM* | 7%
SMILES | HEK293 tox | PTHR1 ag | GLP-1R agonist | GLP-1R inv ag | RGS4 inhibitor
CCN(CC)S(=O)(=O)c1ccc2oc(C(=O)NCc3ccc(F)cc3)c(C)c2c1 | -2% | -58%[57.5 µM] | 11% | 3.5µM* | -22%
CC(C)Cc1ccc(CN2CCCC(NC(=O)c3ccoc3)C2)cc1 (stereo not given) | ? | -19% | 3% | 8.9µM* | -19%
O=C(CN1C(=O)NC2(CCCCC2)C1=O)NCCc1ccc(Cl)cc1Cl | 11% | -5% | 12% | ? | 0%
C=CC[C@H](CC(=O)NCCO)C(=O)N[C@@H](COC(=O)[C@@H](CC=C)Cc1ccc(F)cc1)Cc1ccccc1 | 4% | i | -1% | -4% | -19%
COc1ccc(NC(=O)C(C)N2Cc3ccccc3C2=O)cc1OC (stereo not given) | -8% | -9% | / | 7% | -15%
CCC(C(=O)Nc1ccccc1-c1ccccc1)c1ccccc1 (stereo not given) | 6% | -26%[57.5 µM] | -7% | 7.9µM* | -43%
CC(C)Cc1ccc(C(C)C(=O)Nc2cccnc2)cc1 (stereo not given) | -18% | -33% | -7% | 7.9µM* | ?
Cc1cc(NC2CCCCC2)nc(NCc2ccccc2)n1 | ? | -10% | 11% | 10µM* | 14%[11.4 µM]
CC1=CC(C)(C)NC(=S)N1c1ccc(C)cc1 | ? | -3%[57.5 µM] | -4% | ? | -3%
CCCN(C(=O)CCc1nc(-c2ccc(C)cc2)no1)c1ccc(OCC)cc1 | 5% | i | / | 11µM* | 11%
Cc1ccccc1OCCN1CCC(Cc2ccccc2)CC1 | -19% | i | 4% | 8.9µM* | 18%
CCN(CCCNC(=O)CCc1nc(-c2ccc(C)cc2)no1)c1cccc(C)c1 | 5% | -19% | 4% | 10µM* | 1%[11.4 µM]
Cc1cccc(-c2nc(CN3CCCC(C(=O)NC4CCCCC4)C3)c(C)o2)c1 (stereo not given) | ? | ? | 4% | 3.5µM* | 6%
Cc1cccc(N(C)S(=O)(=O)c2ccc(-c3cc(C)no3)s2)c1 | -11% | -24% | 9% | 1µM* | -34%
Cc1ccc(S(=O)(=O)N2CCOCC2)cc1NC(=O)CN1CCC(Cc2ccccc2)CC1 | -7% | -28% | 10% | 7.1µM* | -9%
CCOc1ccc(CCNC(=O)COC(=O)c2nn(C)c(=O)c3ccccc23)cc1OCC | -12% | i | 7% | 48% | -11%
Cc1ccc(S(=O)(=O)N(CC(=O)N/N=C/c2ccco2)c2cc(Cl)cc(Cl)c2)cc1 | ? | -7% | 4% | 6.3µM* | -44%
